Measurements from PubChem BioAssay (NCATS).
Results filed as inconclusive are left out. A call without a number means that no potency is given here. The source made the active and inactive calls. Unless noted, calls come from the whole dose curve.

biological target: DNA polymerase III PolC-type (Bacillus subtilis (strain 168)) (UniProt P13267); test: qHTS Validation Assay for the Inhibitors of DNA Replication in Gram-Positive Bacteria (AID 485295; active = well fitted inhibition curve with a large enough effect;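 note: PicoGreen fluorescence of double-stranded DNA made on primed circular M13 template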); settings: Gram-positive bacterial DNA replication assay; series mostly up to 57.1 µM
Method in brief: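 Reconstituted B. subtilis holoenzyme (Pol III, beta clamp, SSB, primase) was preincubated with compound at room temperature, then given single-stranded circular M13Gori plus dNTPs and NTPs. EDTA-containing PicoGreen stopped the reaction, and dsDNA product was read by fluorescence.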

DNA polymerase III PolC-type (Bacillus subtilis (strain 168)), sequence (P13267 whole entry, looked up): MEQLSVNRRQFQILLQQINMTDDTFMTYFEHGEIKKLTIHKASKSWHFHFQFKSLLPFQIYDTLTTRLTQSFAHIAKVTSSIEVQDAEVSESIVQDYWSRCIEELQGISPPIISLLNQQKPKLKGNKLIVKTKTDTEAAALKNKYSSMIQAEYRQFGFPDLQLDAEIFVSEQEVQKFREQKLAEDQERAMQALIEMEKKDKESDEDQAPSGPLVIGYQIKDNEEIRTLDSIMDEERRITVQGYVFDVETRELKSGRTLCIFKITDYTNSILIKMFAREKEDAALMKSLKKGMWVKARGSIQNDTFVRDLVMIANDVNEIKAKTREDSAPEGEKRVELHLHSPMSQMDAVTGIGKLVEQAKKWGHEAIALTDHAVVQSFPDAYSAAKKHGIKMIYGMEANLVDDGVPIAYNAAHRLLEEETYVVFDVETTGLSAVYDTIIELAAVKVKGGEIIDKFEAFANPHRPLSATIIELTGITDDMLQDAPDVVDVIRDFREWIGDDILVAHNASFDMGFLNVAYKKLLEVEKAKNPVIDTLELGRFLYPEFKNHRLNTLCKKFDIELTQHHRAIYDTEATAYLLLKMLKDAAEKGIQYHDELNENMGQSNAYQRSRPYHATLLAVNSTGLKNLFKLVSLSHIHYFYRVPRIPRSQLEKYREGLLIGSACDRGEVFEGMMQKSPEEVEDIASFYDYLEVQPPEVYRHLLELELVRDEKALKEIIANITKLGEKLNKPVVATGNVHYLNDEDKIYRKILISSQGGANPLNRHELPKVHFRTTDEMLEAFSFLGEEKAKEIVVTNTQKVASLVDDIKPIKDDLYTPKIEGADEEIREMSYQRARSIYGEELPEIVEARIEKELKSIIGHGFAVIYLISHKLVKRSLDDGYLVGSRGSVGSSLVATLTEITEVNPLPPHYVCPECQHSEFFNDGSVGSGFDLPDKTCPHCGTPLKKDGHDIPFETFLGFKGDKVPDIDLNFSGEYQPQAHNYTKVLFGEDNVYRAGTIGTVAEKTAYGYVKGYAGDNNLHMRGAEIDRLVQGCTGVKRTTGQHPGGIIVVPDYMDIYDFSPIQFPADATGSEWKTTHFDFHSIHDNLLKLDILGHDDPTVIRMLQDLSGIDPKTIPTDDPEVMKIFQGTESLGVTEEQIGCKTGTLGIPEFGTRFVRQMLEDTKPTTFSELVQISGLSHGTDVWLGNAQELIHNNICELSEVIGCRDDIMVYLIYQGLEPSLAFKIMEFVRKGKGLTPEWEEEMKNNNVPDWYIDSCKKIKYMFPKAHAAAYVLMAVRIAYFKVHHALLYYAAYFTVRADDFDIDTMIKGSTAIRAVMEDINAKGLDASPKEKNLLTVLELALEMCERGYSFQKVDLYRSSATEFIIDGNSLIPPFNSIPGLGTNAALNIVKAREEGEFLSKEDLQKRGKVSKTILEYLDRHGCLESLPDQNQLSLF

SMILES | Potency
OCC1O[C@H](O)C(Cl)C(O)C1O (stereo partly specified) | inactive
NS(=O)(=O)C#Cc1ccccc1 | inactive
O=C(O)c1cc([N+](=O)[O-])ccc1NCCCc1ccccc1 | inactive
NCCNC(=O)c1ncsc1-c1cccc(F)c1 | inactive
Cn1cc(C2=C(c3ccc(Cl)cc3Cl)C(=O)NC2=O)c2ccccc21 | inactive
CCNC(=O)[C@H]1O[C@@H](n2cnc3c(N)nc(NCCc4ccc(CCC(=O)O)cc4)nc32)[C@H](O)[C@@H]1O | inactive
Nc1ncnc2c1ncn2[C@@H]1O[C@H](COP(=O)(O)OP(=O)(O)OP(=O)(O)OP(=O)(O)OC[C@@H]2O[C@H](n3cnc4c(N)ncnc43)[C@@H](O)[C@H]2O)[C@@H](O)[C@H]1O | inactive
O=c1[nH]c2cc(C(F)(F)F)ccc2n1-c1cc(C(F)(F)F)ccc1O | inactive
O=C1NC(=O)/C(=C/c2ccc3nccnc3c2)S1 | inactive
Nc1nc(SCc2ccc([N+](=O)[O-])cc2)c2ncn([C@@H]3O[C@H](CO)[C@@H](O)[C@H]3O)c2n1 | inactive
Nc1ncnc2c1ncn2[C@@H]1O[C@H](COP(=O)(O)CP(=O)(O)OP(=O)(O)O)[C@@H](O)[C@H]1O | inactive
CN(C)c1ccc(/C=C2\C(=O)Nc3ccccc32)cc1 | inactive
COc1cc(OC)c(/C=C2/C(=O)Nc3ccccc32)c(OC)c1 | inactive
O=S(=O)(c1cccc2c(I)cccc12)N1CCCNCC1 | inactive
CNc1ncnc2c1ncn2[C@@H]1O[C@H](CO)[C@@H](O)[C@H]1O | inactive
C=CC(N)CCC(=O)O (stereo unspecified) | inactive
CSc1nc(N)c2ncn([C@@H]3O[C@H](COP(=O)(O)OP(=O)(O)OP(=O)(O)O)[C@@H](O)[C@H]3O)c2n1 | inactive
CC(C)Cc1ccc([C@H](C)C(=O)O)cc1 | inactive
Cc1cc2c(cc1Cl)N(C(=O)Nc1ccc(Oc3cccnc3C)nc1)CC2 | inactive
Fc1ccc(C(OCCCc2cnc[nH]2)c2ccc(F)cc2)cc1 | inactive

biological target: Tumor susceptibility gene 101 protein (Homo sapiens) (UniProt Q99816); test: qHTS Validation Assay for Iinhibitors of HIV-1 Budding by Blocking the Interaction of PTAP/TSG101 (AID 485342); settings: TSG101-PTAP binding, fluorescence polarization, 4-point titration; series mostly up to 115 µM
Method in brief: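 Tsg101 binding domain (10 uM final) in pH 7.5 HEPES/NaCl/Tween 20/EDTA/TCEP buffer was mixed with pin-transferred compounds, then FITC-labeled PTAP peptide (50 nM final) was added; after 20 min at r.t., fluorescence polarization was read.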

Tumor susceptibility gene 101 protein (Homo sapiens), sequence (Q99816 whole entry, looked up, the tested form may be a part): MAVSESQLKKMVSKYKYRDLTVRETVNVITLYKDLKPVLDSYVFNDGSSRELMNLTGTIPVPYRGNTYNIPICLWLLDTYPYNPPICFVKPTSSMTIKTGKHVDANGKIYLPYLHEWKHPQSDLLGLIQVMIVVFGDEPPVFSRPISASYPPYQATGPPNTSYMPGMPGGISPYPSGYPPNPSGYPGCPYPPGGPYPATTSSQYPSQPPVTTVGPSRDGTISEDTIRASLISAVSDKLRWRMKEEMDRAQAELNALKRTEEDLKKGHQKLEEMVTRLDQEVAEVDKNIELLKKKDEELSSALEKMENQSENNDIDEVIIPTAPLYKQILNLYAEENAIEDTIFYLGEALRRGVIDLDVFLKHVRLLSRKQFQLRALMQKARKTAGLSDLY

SMILES | outcome
N.N.N.N.N.N.N.N.N.N.N.N.N.N.O.O.[Ru+4].[Ru+5].[Ru+5] | inactive
OCC1O[C@H](O)C(Cl)C(O)C1O (stereo partly specified) | inactive
CO/S(=N\S(=O)(=O)c1ccc(Cl)cc1)c1ccc([N+](=O)[O-])cc1 (stereo unspecified) | inactive
NS(=O)(=O)C#Cc1ccccc1 | inactive
NCC1OC(O[C@H]2[C@H](O)[C@@H](OC3C(O)C(N)CC(N)C3OC3OC(CO)C(O)C(O)C3N)O[C@@H]2CO)C(N)C(O)C1O (stereo partly specified) | inactive
O=C(O)c1cc([N+](=O)[O-])ccc1NCCCc1ccccc1 | inactive
Oc1ccccc1O | inactive
Cn1cc(C2=C(c3ccc(Cl)cc3Cl)C(=O)NC2=O)c2ccccc21 | inactive
CC1(C)CCC=[N+]1[O-] | inactive
CCNC(=O)[C@H]1O[C@@H](n2cnc3c(N)nc(NCCc4ccc(CCC(=O)O)cc4)nc32)[C@H](O)[C@@H]1O | inactive
Nc1ncnc2c1ncn2[C@@H]1O[C@H](COP(=O)(O)OP(=O)(O)OP(=O)(O)OP(=O)(O)OC[C@@H]2O[C@H](n3cnc4c(N)ncnc43)[C@@H](O)[C@H]2O)[C@@H](O)[C@H]1O | inactive
O=c1[nH]c2cc(C(F)(F)F)ccc2n1-c1cc(C(F)(F)F)ccc1O | inactive
CCCCCCCCCCCCCCCCCCNC(=O)OCC(COP(=O)([O-])OCC[n+]1ccsc1)OC (stereo unspecified) | inactive
CN(C)c1ccc(/C=C2\C(=O)Nc3ccccc32)cc1 | inactive
COc1cc(OC)c(/C=C2/C(=O)Nc3ccccc32)c(OC)c1 | inactive
O=S(=O)(c1cccc2c(I)cccc12)N1CCCNCC1 | inactive
CNc1ncnc2c1ncn2[C@@H]1O[C@H](CO)[C@@H](O)[C@H]1O | inactive
C=CC(N)CCC(=O)O (stereo unspecified) | inactive
CSc1nc(N)c2ncn([C@@H]3O[C@H](COP(=O)(O)OP(=O)(O)OP(=O)(O)O)[C@@H](O)[C@H]3O)c2n1 | inactive
CC[C@@H](C)[C@H]1O[C@]2(CC[C@H]1C)C[C@@H]1C[C@@H](CC=C(C)[C@@H](O[C@H]3C[C@H](OC)[C@@H](O[C@H]4C[C@H](OC)[C@@H](O)[C@H](C)O4)[C@H](C)O3)[C@@H](C)C=CC=C3CO[C@@H]4[C@H](O)C(C)=C[C@@H](C(=O)O1)[C@]34O)O2 | inactive
NC(N)=NC(=O)c1nc(Cl)c(N2CCCCCC2)nc1N | inactive
Cc1cc2c(cc1Cl)N(C(=O)Nc1ccc(Oc3cccnc3C)nc1)CC2 | inactive
Fc1ccc(C(OCCCc2cnc[nH]2)c2ccc(F)cc2)cc1 | inactive
COc1ccc(/C=C/C(=O)Nc2ccccc2C(=O)O)cc1OC | inactive
CN1CCc2ccccc2Cc2[nH]c3ccccc3c2CC1 | inactive

test system: not listed separately; test: qHTS Validation Assay to Find Inhibitors of Chronic Active B-Cell Receptor Signaling (AID 485345; active = well fitted curve in the direction sought with a large enough effect in the main read-out, with a control signal flat, not every such curve was filed as active); settings: ABC-DLBCL cells, chronic BCR signaling reporter, CBG luciferase; series mostly up to 46.1 µM
Method in brief: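 Read-out: ratio of filter-corrected green (IkappaBalpha fusion) to red (native) luciferase signal in doxycycline-induced TMD8 cells after 4 h at 37C. Titration spanned 46 uM–3 nM; Data were normalised to basal cells and 10 uM MG-132 wells.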

SMILES | outcome
CO/S(=N\S(=O)(=O)c1ccc(Cl)cc1)c1ccc([N+](=O)[O-])cc1 (stereo unspecified) | inactive
NCC1OC(O[C@H]2[C@H](O)[C@@H](OC3C(O)C(N)CC(N)C3OC3OC(CO)C(O)C(O)C3N)O[C@@H]2CO)C(N)C(O)C1O (stereo partly specified) | inactive
NCCNC(=O)c1ncsc1-c1cccc(F)c1 | inactive
CC1(C)CCC=[N+]1[O-] | inactive
O=C1NC(O)=NC1(c1ccccc1)c1ccccc1 | inactive
CCCCCCCCCCCCCCCCCCNC(=O)OCC(COP(=O)([O-])OCC[n+]1ccsc1)OC (stereo unspecified) | inactive
Nc1ncnc2c1ncn2[C@@H]1O[C@H](COP(=O)(O)CP(=O)(O)OP(=O)(O)O)[C@@H](O)[C@H]1O | inactive
C=CC(N)CCC(=O)O (stereo unspecified) | inactive
NC(N)=NC(=O)c1nc(Cl)c(N2CCCCCC2)nc1N | inactive
CC(C)Cc1ccc([C@H](C)C(=O)O)cc1 | inactive
CN1CCc2ccccc2Cc2[nH]c3ccccc3c2CC1 | inactive
